Reference: PubChem BioAssay AID720513 (Broad Institute, 2013)
Out of some 2,100 compounds screened, about 480 (23%) were called active. Roughly 5% stayed inconclusive and do not appear here.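 The calls were made as follows: active = fitted curve reaches 40% activation at or below the top valid concentration, in every replicate test; inconclusive = replicate tests disagree on the call; inactive = the rest, including activity in the opposite direction.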 These entries were drawn from the full list. Potency and affinity values are given separately.

assay: PGC1a acetylation increase, cellular AlphaLISA – cell-based, cherry-picked samples, set 6, dose response (AID 720513); conditions: U2OS PGC1a acetylation AlphaLISA, overnight, 0 = neutral, -100 = inhibitor control; series mostly up to 19.5 µM; activation (acetylation increase): at the top concentration;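 also: cells made to overexpress flag tagged PGC1a plus GCN5 acetyltransferase by viral infection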

Row | Compound | activation (acetylation increase)
1 | COCC(=O)NCc1nc2ccccc2n1Cc1ccccc1F | -16.1% [at 10 µM] (inactive)
2 | COCCNC(=O)C(c1ccc(F)cc1)N(Cc1ccco1)C(=O)CCC(=O)Nc1nccs1 (configuration not stated) | 6.62% (inactive)
3 | COc1ccc2cc3cc(C(=O)NCc4cccs4)oc3nc2c1 | -4.04% (inactive)
4 | CCCCn1nc(NC(=O)c2cccs2)c2cc3ccccc3nc21 | 54.1% (inactive)
5 | CN(C)c1ccc(C(=O)NC2(N3CCC3=O)CCCC2)cc1 | 29% (inactive)
6 | CCOC(=O)N1CCN(C(=O)c2cc(Cl)c(Cl)cc2C(=O)O)CC1 | -24.4% (inactive)
7 | Clc1ccc(CSc2nnc(-c3cccnc3)n2Cc2ccco2)c(Cl)c1 | 38.7% (inactive)
8 | CCOC(=O)C1=C(C)N=c2s/c(=C\c3cccc(OCC(=O)O)c3)c(=O)n2C1c1ccccc1OC (configuration not stated) | 22.3% (inactive)
9 | C[C@H](CO)N1C[C@H](C)[C@H](CN(C)Cc2ccc(C(=O)Nc3ccccc3N)cc2)Oc2c(NC(=O)c3cnccn3)cccc2C1=O | -22.5% (inactive)
10 | C[C@@H]1CN([C@H](C)CO)C(=O)c2cc(NS(=O)(=O)c3ccc(F)cc3)ccc2O[C@H]1CN(C)Cc1ccc(C(F)(F)F)cc1 | 13.5% (inactive)
11 | COc1ccc(CN(C)C[C@H]2Oc3c(NC(=O)CCCCCC(=O)Nc4ccccc4N)cccc3C(=O)N([C@H](C)CO)C[C@@H]2C)cc1 | 9.2% [at 21 µM] (inactive)
12 | C[C@@H]1CN([C@H](C)CO)C(=O)c2cc(NC(=O)Cc3ccccc3)ccc2O[C@@H]1CN(C)Cc1ccncc1 | -2.98% (inactive)
13 | Cc1noc(C)c1NC(=O)Nc1cccc2c1O[C@H](CN(C)Cc1ccc(Oc3ccccc3)cc1)[C@H](C)CN([C@@H](C)CO)C2=O | -33.3% (inactive)
14 | Cc1noc(C)c1S(=O)(=O)Nc1cccc2c1O[C@@H](CN(C)Cc1ccncc1)[C@@H](C)CN([C@@H](C)CO)C2=O | -8.63% (inactive)
15 | C[C@H](CO)N1C[C@H](C)[C@@H](CN(C)Cc2ccc(C(F)(F)F)cc2)Oc2ccc(NS(=O)(=O)c3ccc(F)cc3)cc2C1=O | 8.36% [at 21 µM] (inactive)
16 | C[C@H]1CN([C@@H](C)CO)C(=O)c2cccc(NC(=O)C3CCCCC3)c2O[C@H]1CN(C)Cc1ccc(C(=O)Nc2ccccc2N)cc1 | 264% [at 10 µM] (inactive)
17 | C[C@@H]1CN([C@@H](C)CO)C(=O)CCCn2cc(nn2)CO[C@H]1CN(C)Cc1ccc2c(c1)OCO2 | 9.96% [at 21 µM] (inactive)
18 | O=C(C[C@@H]1C=C[C@@H](NC(=O)CN2CCOCC2)[C@H](CO)O1)NC1CCCCC1 | 5.29% (inactive)
19 | CSc1nc(SC)c2c3c(oc2n1)COC(C)(C)C3 | 18.7% (inactive)

Row | Compound | activation (acetylation increase)
20 | COCC#Cc1ccc2c(c1)O[C@H](CN(C)C(=O)CN(C)C)[C@@H](C)CN([C@@H](C)CO)S2(=O)=O | 1.49% (inactive)
21 | CCC(=O)N1CCc2cc(OC)c(OC)cc2C1COc1ccc(C(=O)OC)cc1 (configuration not stated) | 28.5% (inactive)
22 | CCC(=O)N(C)C[C@@H]1Oc2ncc(C#CCc3ccccc3)cc2C(=O)N([C@H](C)CO)C[C@@H]1C | -52.8% (inactive)
23 | C[C@@H]1CN([C@H](C)CO)C(=O)c2cccc(NC(=O)c3nc4ccccc4s3)c2O[C@@H]1CN(C)CC1CCCCC1 | -33.2% (inactive)
24 | C[C@H]1CN([C@@H](C)CO)C(=O)c2cccc(NC(=O)c3nc4ccccc4s3)c2O[C@H]1CN(C)Cc1ccc(C(=O)Nc2ccccc2N)cc1 | 60.2% (inactive)
25 | CN(c1ccccc1)S(=O)(=O)c1ccc(Cl)nc1 | -0.798% (inactive)
26 | O=C(/C=C/c1ccccc1)CC(O)(c1ccccc1)C(F)(F)F (configuration not stated) | 27.6% [at 10 µM] (inactive)
27 | CCN(CC)S(=O)(=O)c1ccc(C(=O)N(c2ccccc2)C2C=CS(=O)(=O)C2)cc1 (configuration not stated) | -8.54% (inactive)
28 | CNC[C@@H](CC1CCCCC1)NC[C@H](CC(C)C)NCCc1cccc(C(F)(F)F)c1 | -101% (inactive)
29 | Cc1cc(NS(=O)(=O)c2ccc(NC(=O)COc3c(C)cc(Br)cc3C)cc2)no1 | 19.4% (inactive)
30 | CCN(CC(=O)NCc1ccc(Cl)cc1)C(=O)CSCC(=O)Nc1ccc(C)cc1 | -34% (inactive)
31 | Cc1nnc2sc(-c3ccc(NC(=O)c4ccc(-c5ccc(Cl)cc5Cl)o4)cc3)nn12 | -15.2% (inactive)
32 | CCC(=O)NCc1c(C)c(C)n(Cc2ccccc2)c1-n1cccc1 | 14.2% (inactive)
33 | Cc1ccc(S(=O)(=O)OCCC2=CC(=O)CCN2Cc2ccccc2)cc1 | -13.4% (inactive)
34 | COc1ccc(S(=O)(=O)N2CCCCN3[C@@H](CO)[C@@H](c4ccc(C5=CCCCC5)cc4)[C@@H]3C2)cc1 | 16.8% (inactive)
35 | Cc1ccc(S(=O)(=O)N2CCCCC2C(=O)O)cc1 (configuration not stated) | -66.4% (inactive)
36 | CN(C)CC(=O)N[C@H]1CC[C@H](CCNC(=O)Nc2ccc(Cl)cc2)O[C@H]1CO | 0.988% (inactive)
37 | CCOC(=O)N1CCN(C(=O)c2cc(S(=O)(=O)N3CCCC3)cn2C)CC1 | 14.9% (inactive)
38 | CCCc1nnc(NC(=O)CN2CCOCC2)s1 | -3.15% (inactive)

Row | Compound | activation (acetylation increase)
39 | CNC[C@@H]1Oc2cc(C#CCC3CCCC3)ccc2S(=O)(=O)N([C@H](C)CO)C[C@H]1C | -9.01% (inactive)
40 | COc1ccc(-c2noc(CCC(=O)N3CCN(c4cccc(C)c4C)CC3)n2)cc1 | 16.8% (inactive)
41 | O=C(N/N=C/C=C\c1ccccc1[N+](=O)[O-])c1cccnc1 | 11% (inactive)
42 | COc1ccc(COc2cc(-c3cccc(OC)c3)nc3ccc(NC(=O)c4cccnc4)cc23)cc1 | 12% (inactive)
43 | CC(=O)N1N=C(c2ccco2)CC1c1ccco1 (configuration not stated) | -18.8% (inactive)
44 | CCC1SC2=NC(C)=C(C(=O)OC)C(c3cccs3)N2C1=O (configuration not stated) | 9.25% (inactive)
45 | COc1ccc(S(=O)(=O)N[C@@H]2CC[C@H](CCNC(=O)c3ccccc3F)O[C@H]2CO)cc1 | 16.6% (inactive)
46 | O=c1c(Cl)c(Cl)cnn1Cc1nnc(-c2ccc(Cl)cc2)o1 | -89.1% (inactive)
47 | CCC(=O)N(C)C[C@@H]1Oc2cc(C#Cc3cccnc3)ccc2S(=O)(=O)N([C@H](C)CO)C[C@H]1C | -30.7% (inactive)
48 | C=CCc1ccc(OCCCCNC(C)CC)c(OC)c1 (configuration not stated) | 1.82% (inactive)
49 | O=C1CN(C(=O)Cn2ncc(Cl)c(Cl)c2=O)c2ccccc2N1 | -101% (inactive)
50 | CSCC(O)Cn1[nH]c(=O)c2cc(Cl)c(Cl)cc2c1=O (configuration not stated) | -20.6% (inactive)
51 | Cc1cc(S(=O)(=O)NC(C)C)ccc1OCC(=O)Nc1ccc2c(c1)OCCO2 | 6.52% (inactive)
52 | O=C(/C=C/c1ccccc1)CC(O)(c1ccccc1)C(F)(F)C(F)F (configuration not stated) | -99.5% (inactive)
53 | Cc1ccc(C2CC2c2n[nH]c(=S)n2-c2ccc(Cl)cc2)cc1 (configuration not stated) | 4.31% (inactive)
54 | CCCNC(=O)c1nnsc1S(=O)c1ccc(Cl)cc1 (configuration not stated) | -98.5% (inactive)
55 | O=C(Nc1ccccc1)c1nnsc1S(=O)c1ccc(Cl)cc1 (configuration not stated) | -86.1% (inactive)
56 | Cc1ccc(-n2nc3ccc(N)cc3n2)cc1 | 31% (inactive)
57 | CCC(=O)N(C)C[C@@H]1Oc2ncc(-c3ccc(C(=O)N(C)C)cc3)cc2C(=O)N([C@H](C)CO)C[C@@H]1C | -3.52% (inactive)
